Compounds without any hit were thinned out: in the full panel of roughly 79,000, 15% have a hit. A number with no mark means an inactive call. Calls of active or inactive are those of the source. No stated cut-off is given here; in the data, active means growth inhibition above about 70%; inactive means the rest.
Experiment: NCI Yeast Anticancer Drug Screen. Data for the CLN2oe strain (AID 163);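 further: 0% = growth of vehicle-only control cultures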
Details: S. cerevisiae CLN2oe strain, active compounds read high
Method: Growth inhibition of yeast strains with defined genetic alterations is measured as a screen for potential anti-cancer activity. Selected strains with alterations in DNA damage repair or cell cycle control were exposed to compounds and growth inhibition was measured relative to vehicle treated controls. The strain used in this assay is CLN2oe

CCOC(=S)SSSC(=S)OCC
growth inhibition (at 1.2 µM): -2%
growth inhibition (at 3.7 µM): -1%
growth inhibition (at 11.0 µM): 18%
growth inhibition (at 33.0 µM): 57%
growth inhibition (at 100.0 µM): 95% (active)

Nc1ccc2c(c1)C(=O)c1c(F)cccc1-2
growth inhibition (at 1.2 µM): -1%
growth inhibition (at 3.7 µM): 4%
growth inhibition (at 11.0 µM): 8%
growth inhibition (at 33.0 µM): 14%
growth inhibition (at 100.0 µM): 32%

CC(=O)Oc1ccc2c(c1)Cc1cc(N3C(=O)C=CC3=O)ccc1-2
growth inhibition (at 1.2 µM): 1%
growth inhibition (at 3.7 µM): 12%
growth inhibition (at 11.0 µM): 35%
growth inhibition (at 33.0 µM): 92% (active)
growth inhibition (at 100.0 µM): 96% (active)

COc1cc(NCCCCNCC(C)(C)C)c2ncccc2c1
growth inhibition (at 1.2 µM): 0%
growth inhibition (at 3.7 µM): 2%
growth inhibition (at 11.0 µM): 12%
growth inhibition (at 33.0 µM): 25%
growth inhibition (at 100.0 µM): 39%

O=c1[nH]c2c([N+](=O)[O-])cccc2c2ccccc12
growth inhibition (at 1.2 µM): -13%
growth inhibition (at 3.7 µM): -15%
growth inhibition (at 11.0 µM): -16%
growth inhibition (at 33.0 µM): -29%
growth inhibition (at 100.0 µM): 12%

Cc1ccc([N+](=O)[O-])c2c(NCCC[N+](C)(C)[O-])c3ccccc3nc12
growth inhibition (at 1.2 µM): -16%
growth inhibition (at 3.7 µM): -9%
growth inhibition (at 11.0 µM): -17%
growth inhibition (at 33.0 µM): -21%
growth inhibition (at 100.0 µM): 10%

Cc1oc2ccccc2c(=O)c1Cn1nnc2ccccc21
growth inhibition (at 1.2 µM): 0%
growth inhibition (at 3.7 µM): 0%
growth inhibition (at 11.0 µM): -4%
growth inhibition (at 33.0 µM): -5%
growth inhibition (at 100.0 µM): 19%

CCN(CC)CCNc1ccc2nc(C)n3c4ccc(OC)cc4c(=O)c1c23
growth inhibition (at 1.2 µM): 1%
growth inhibition (at 3.7 µM): 15%
growth inhibition (at 11.0 µM): 17%
growth inhibition (at 33.0 µM): 21%
growth inhibition (at 100.0 µM): 17%

— PubChem BioAssay (NCI)
